In PubChem BioAssay (Tox21):
Records with an inconclusive call do not appear. Entries that show only a call come without a potency. The source made the active and inactive calls. Unless noted, calls follow the shape of the dose curve; as a rule, active = well fitted curve in the direction sought with a large enough effect in the repeat runs; inconclusive = weak or mixed curves; inactive = no such curve, though single readings can be large; an effect the other way counts as inactive or inconclusive.

What was measured:
[1] = qHTS assay to identify small molecule agonists of the vitamin D receptor (VDR) signaling pathway - cell viability counter screen (AID 743224); also: nearly all actives have a fitted effect of over 50% in size
How it was run: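 Cells: VDR-bla, 2,000/well, settled 4 h. Treatment: compounds in DMSO, 16 h, 37C/5% CO2. Readout: CellTiter-Glo luminescence after 30 min RT.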

[2] = qHTS assay to identify small molecule antagonists of the vitamin D receptor (VDR) signaling pathway - cell viability counter screen (AID 743225); also: nearly all actives have a fitted effect of over 50% in size
How it was run: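 Viability counter screen run in the same wells as the beta-lactamase reporter assay: HEK 293T VDR-UAS-bla cells, 16 h compound exposure at 37C with 3 nM (final) 1-alpha,25-dihydroxyvitamin D3. CellTiter-Glo luminescence, 30 min, room temperature.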

[3] = qHTS assay to identify small molecule agonists of the NFkB signaling pathway (AID 1159509; active = well fitted curve in the direction sought with a large enough effect in the signal ratio in the repeat runs, not every such curve was filed as active; the % refers to the signal ratio)
How it was run: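 Agonist activity was read as beta-lactamase-driven FRET change (460 and 530 nm emission, 405 nm excitation) following 1.5 hr substrate loading at room temperature. Beforehand, ME-180 NFkB-bla reporter cells were treated with compounds for 5 hr at 37 C.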

[4] = qHTS assay to identify small molecule agonists of the NFkB signaling pathway - cell viability counter screen (AID 1159515; calls by dose curve; also: nearly all actives have a fitted effect of over 55% in size)
How it was run: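 Cells are seeded (2,000 NFkB-bla ME-180 per well), rested overnight, and dosed with DMSO-dissolved compounds for 5 hr at 37 C. Viability is then read by CellTiter-Glo luminescence after 30 min at room temperature.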

[5] = molecular target: Nuclear receptor ROR-gamma (Homo sapiens) (UniProt P51449); assay: qHTS assay to identify small molecule antagonists of the retinoid-related orphan receptor gamma (ROR-gamma) signaling pathway (AID 1159521; also: nearly all actives have a fitted effect of over 50% in size; also: potency is read from the fitted curve at half-maximal effect)
How it was run: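 Luminescence readout (ONE-Glo, 30 min RT) after 16 h doxycycline induction; loss of signal scored as antagonism. CHO cells with TET-inducible RORγ and RORE-LUC reporter; compounds added 2 h before 1 uM final doxycycline.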

[6] = qHTS assay to identify small molecule agonists of the AP-1 signaling pathway - cell viability counter screen (AID 1159525; calls by dose curve; also: nearly all actives have a fitted effect of over 55% in size; also: potency is read from the fitted curve at half-maximal effect)
How it was run: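 Same-well cytotoxicity counter screen of the Tox21 10K library in ME-180 cells. The readout is ATP-dependent luminescence after 5 h compound treatment. Data are normalised to DMSO and tetra n-octyl ammonium bromide controls.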

[7] = qHTS assay to identify small molecule agonists of the AP-1 signaling pathway (AID 1159526; calls by dose curve)
[8] = molecular target: Retinoic acid receptor RXR-alpha (Homo sapiens) (UniProt P19793); assay: qHTS assay to identify small molecule agonists of the RXR signaling pathway (AID 1159527; calls by dose curve; also: nearly all actives have a fitted effect of over 35% in size)
How it was run: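 Agonist mode; 9-cis retinoic acid positive control. HEK 293T UAS-bla reporter cells, 2% charcoal-stripped FBS, 16 hr compound exposure at 37 C/5% CO2. LiveBLAzer B/G FRET substrate 2 hr RT; ex 405, em 460/530 nm.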

[9] = qHTS assay to identify small molecule agonists of the RXR signaling pathway - cell viability counter screen (AID 1159529); also: nearly all actives have a fitted effect of over 50% in size; also: potency is read from the fitted curve at half-maximal effect
How it was run: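 Luminescence from CellTiter-Glo (30 min, RT) measured viability in the same wells as the beta-lactamase reporter readout. Cells: GeneBLAzer RXR-alpha HEK 293T, 2% charcoal-stripped FBS. Compound exposure 16 hr, 37 C.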

[10] = qHTS assay to identify small molecule antagonists of the retinoid acid receptor (RAR) signaling pathway - cell viability counter screen (AID 1159551); also: nearly all actives have a fitted effect of over 35% in size
How it was run: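 Cells (C3RL4) are plated, incubated overnight, dosed with compound in DMSO, then given retinol at 1 uM final. After 6 h at 37 C, CellTiter-Glo is added and luminescence read following 30 min at room temperature.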

[11] = qHTS assay to identify small molecule antagonists of the retinoic acid receptor (RAR) signaling pathway (AID 1159552; also: nearly all actives have a fitted effect of over 50% in size; also: potency is read from the fitted curve at half-maximal effect)
How it was run: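 Luminescence from a RARE luciferase reporter in C3RL4 cells served as read-out. Cells received compounds together with 1 uM final retinol and incubated 6 hr at 37 C before detection reagent was added for 30 min at room temperature.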

[12] = qHTS assay to identify small molecule agonists of the retinoic acid receptor (RAR) signaling pathway (AID 1159553); conditions: C3RL4 RARE luciferase reporter, agonist, 6 h; activation: at 73.3 µM (top of the series); also: potency is read from the fitted curve at half-maximal effect
How it was run: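 Seed C3RL4 reporter cells at 1,000 per well and incubate overnight at 37 C. Add compounds in DMSO, incubate 6 hr. Add luciferase reagent, wait 30 min at room temperature, read luminescence.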

[13] = qHTS assay to identify small molecule agonists of the endoplasmic reticulum stress response signaling pathway (AID 1159516; active = well fitted activation curve with a large enough effect in the signal ratio in the repeat runs, not every such curve was filed as active; the % refers to the signal ratio)
How it was run: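 Cells are seeded at 1,500 per well and incubated overnight. Compounds in DMSO are added for 5 hr at 37 C, then beta-lactamase FRET substrate for 2 hr at room temperature, and fluorescence at 460 and 530 nm is measured.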

[14] = qHTS assay to identify small molecule agonists of the endoplasmic reticulum stress response signaling pathway - cell viability counter screen (AID 1159517; calls by dose curve)
How it was run: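 In parallel with the ESRE reporter read, cytotoxicity was scored by CellTiter-Glo luminescence (30 min, room temperature) on HeLa ESRE-bla cells dosed for 5 hr.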

[15] = qHTS assay to identify small molecule antagonists of the retinoid-related orphan receptor gamma (ROR-gamma) signaling pathway - cell viability counter screen (AID 1159520); also: nearly all actives have a fitted effect of over 50% in size
How it was run: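 Tet-on ROR gamma CHO cells were given compounds for 2 hr, then doxycycline hyclate at 1 uM final, and incubated 16 hr at 37 C. Viability was measured as ATP content by CellTiter-Glo luminescence.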

Sequence of Retinoic acid receptor RXR-alpha (Homo sapiens) (P19793 whole entry, looked up): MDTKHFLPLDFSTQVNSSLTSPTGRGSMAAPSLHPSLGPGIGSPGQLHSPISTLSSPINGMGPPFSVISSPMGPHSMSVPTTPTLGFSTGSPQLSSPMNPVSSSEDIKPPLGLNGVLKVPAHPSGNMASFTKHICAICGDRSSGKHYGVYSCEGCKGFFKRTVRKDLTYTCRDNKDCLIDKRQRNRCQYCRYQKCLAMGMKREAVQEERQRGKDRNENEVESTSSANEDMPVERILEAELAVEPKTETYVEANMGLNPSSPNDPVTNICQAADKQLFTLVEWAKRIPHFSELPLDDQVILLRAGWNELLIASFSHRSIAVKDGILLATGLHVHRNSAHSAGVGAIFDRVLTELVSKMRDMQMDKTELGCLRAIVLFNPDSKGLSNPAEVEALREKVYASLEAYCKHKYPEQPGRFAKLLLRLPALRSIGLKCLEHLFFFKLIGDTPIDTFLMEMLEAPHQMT

| SMILES | Potency [1] | Potency [2] | Potency [3] | Potency [4] | Potency [5] | Potency [6] | Potency [7] | Potency [8] | Potency [9] | Potency [10] | Potency [11] | Potency [12] | Potency [13] | Potency [14] | Potency [15] |
| --- | --- | --- | --- | --- | --- | --- | --- | --- | --- | --- | --- | --- | --- | --- | --- |
| CC(=O)Oc1ccc([N+](=O)[O-])cc1CCl | inactive | inactive | inactive | inactive | inactive | inactive | inactive | inactive | inactive | inactive | inactive | 68.6 µM (active) |  |  |  |
| O=C(/C=C/c1ccc(O)c(O)c1)O[C@@H]1C[C@@](OC(=O)/C=C/c2ccc(O)c(O)c2)(C(=O)O)C[C@@H](O)[C@@H]1O | inactive | inactive | inactive |  | inactive |  | inactive | inactive | inactive | inactive | inactive | inactive | inactive | inactive | inactive |
| NC(=O)c1ccncc1 | inactive | inactive | inactive |  | inactive |  | inactive | inactive | inactive | inactive | inactive | inactive | inactive | inactive | inactive |
| CC(CCC(=O)O)C(=O)O (configuration not stated) | inactive | inactive | inactive |  | inactive | inactive | inactive | inactive | inactive |  | inactive | inactive | inactive | inactive | inactive |
| CCOC(=O)c1ccc(O)c(O)c1 | inactive | inactive | inactive |  | inactive | inactive | inactive | inactive | inactive | inactive | inactive | inactive | inactive | inactive | inactive |
| Cc1cccc(O)c1N | inactive | inactive | inactive |  | 13.8 µM (active) | 44.1 µM (active) |  |  | inactive | inactive | inactive | inactive | inactive | inactive | inactive |
| CCC1(CO)COCOC1 |  | inactive | inactive |  | inactive | inactive | inactive | inactive | inactive | inactive | inactive | inactive | inactive | inactive | inactive |
| COc1cc(C(=O)NCCCCCC(=O)O)cc(OC)c1OC | inactive | inactive | inactive |  | inactive | inactive | inactive | inactive | inactive | inactive | inactive | inactive | inactive | inactive | inactive |
| CCCC(=O)C(=O)O | inactive | inactive | inactive |  | inactive | inactive | inactive | inactive | inactive | inactive | inactive | inactive | inactive | inactive | inactive |
| C=CC(=O)OCC1CC2CC1C1CCC(COC(=O)C=C)C21 (configuration not stated) |  |  | inactive | inactive | 54.5 µM (active) | inactive |  |  | 43.6 µM (active) |  | 8.63 µM (active) |  |  |  |  |
| CC(=O)Nc1ccc(C)cc1C | inactive | inactive | inactive |  | inactive | inactive | inactive | inactive | inactive | inactive |  |  | inactive | inactive | inactive |
| O=c1[nH]c2ccc(Cl)cc2o1 | inactive | inactive | inactive |  | inactive | inactive | inactive | inactive | inactive | inactive | inactive | inactive | inactive | inactive | inactive |
| CCn1cc(C(=O)O)c(=O)c2cc(F)c(N3CCNCC3)cc21 | inactive | inactive | inactive |  | inactive |  | inactive | inactive | inactive | inactive | inactive | inactive | inactive | inactive | inactive |
| C=C/C(C)=C/C/C=C(\C)CCC=C(C)C | inactive | inactive | inactive |  | inactive | inactive | inactive |  |  | inactive |  |  | inactive | inactive | inactive |
| Nc1ccc(N=Nc2ccccc2)c(N)c1 |  | inactive | inactive | inactive | inactive | inactive |  |  |  | inactive | inactive | 0.238 µM (active) |  |  |  |
| O[C@@H]1CO[C@H]2[C@@H]1OC[C@@H]2O | inactive | inactive | inactive |  | inactive | inactive | inactive | inactive | inactive | inactive | inactive | inactive | inactive | inactive | inactive |
| C[C@H]1C[C@H](O)c2ccsc2S1(=O)=O | inactive | inactive | inactive |  | inactive | inactive | inactive | inactive | inactive | inactive | inactive | inactive | inactive | inactive | inactive |
| C=COCC(C)C | inactive | inactive | inactive |  | inactive | inactive | inactive | inactive | inactive | inactive | inactive | inactive | inactive | inactive | inactive |
| CCCCCCC(C)(C)C(=O)O | inactive | inactive | inactive |  | inactive | inactive | inactive | inactive | inactive | inactive | inactive | inactive | inactive | inactive | inactive |
